From PubChem BioAssay AID1159580 (chemical genetic matrix, 2015)
Where “and” joins values, the source holds several entries; their conditions need not be identical. Equal values may be shown once. In all, about 5,500 compounds went through this assay and about 2,000 (36%) were called active. Roughly 18% stayed inconclusive and do not appear here. No stated cut-off is given here; in the data, active means normalized growth mostly below about 0.91 (no sharp cut-off); inconclusive means no clear call, values can overlap the other calls; inactive means mostly above about 0.92. The list shows a part of the results.

Assay: chemical genetic growth profiling, strain panel (AID 1159580);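 further: tested at 20 µM; growth read once vehicle control cultures reached saturation at 30 °C; 1 = growth at the plate median or of vehicle wells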
Details: S. cerevisiae deletion strains, growth OD

Measured: normalized growth

CC(=O)CC1CCCCN1 (configuration not stated)
inactive: locus YAL013W, strain DEP1, stronger effect = lower value 1.01 | locus YAL021C, strain ccr4, stronger effect = lower value 1.02 | locus YAL026C, strain drs2, stronger effect = lower value 1.01 | locus YAL030W, strain snc1, stronger effect = lower value 1.02 | locus YBL061C, strain skt5, stronger effect = lower value 1.02 | locus YBR009C, strain hhf1, stronger effect = lower value 1.02 | locus YBR021W, strain FUR4, stronger effect = lower value 0.985 | locus YBR023C, strain chs3, stronger effect = lower value 1.03 | locus YBR171W, strain sec66, stronger effect = lower value 1.02 | locus YBR229C, strain ROT2, stronger effect = lower value 1.02 | locus YBR231C, strain swc5, stronger effect = lower value 1.01 | locus YBR279W, strain paf1, stronger effect = lower value 1.03 | locus YCL011C, strain gbp2, stronger effect = lower value 1.02 | locus YCL016C, strain dcc1, stronger effect = lower value 1.03 | locus YCL029C, strain bik1, stronger effect = lower value 0.99 | locus YCL061C, strain MRC1, stronger effect = lower value 1.01 | locus YCL069W, strain vba3, stronger effect = lower value 1 | locus YCR088W, strain abp1, stronger effect = lower value 1.02 | locus YDL005C, strain med2, stronger effect = lower value 1.02 | locus YDL035C, strain GPR1, stronger effect = lower value 1.02 | locus YDL040C, strain nat1, stronger effect = lower value 1.02 | locus YDL074C, strain BRE1, stronger effect = lower value 1.03 | locus YDL101C, strain DUN1, stronger effect = lower value 1.02 | locus YDL134C, strain PPH21, stronger effect = lower value 1.01 | locus YDL185W, strain tfp1, stronger effect = lower value 1 | locus YDL192W, strain arf1, stronger effect = lower value 0.992 | locus YDR001C, strain nth1, stronger effect = lower value 1.01 | locus YDR069C, strain doa4, stronger effect = lower value 1.01 | locus YDR101C, strain arx1, stronger effect = lower value 0.982 | locus YDR137W, strain rgp1, stronger effect = lower value 1.04 | locus YDR150W, strain NUM1, stronger effect = lower value 1.02 | locus YDR159W, strain sac3, stronger effect = lower value 1.01 | locus YDR162C, strain NBP2, stronger effect = lower value 1.03 | locus YDR195W, strain ref2 0.982 | locus YDR297W, strain sur2, stronger effect = lower value 1.01 | locus YDR318W, strain mcm21, stronger effect = lower value 0.993 | locus YDR334W, strain swr1, stronger effect = lower value 1 | locus YDR335W, strain msn5, stronger effect = lower value 1.01 | locus YDR388W, stronger effect = lower value 0.992 | locus YDR392W, strain spt3, stronger effect = lower value 0.981 | locus YDR502C, strain sam2, stronger effect = lower value 1 | locus YEL003W, strain gim4, stronger effect = lower value 1.01 | locus YEL037C, strain rad23, stronger effect = lower value 1.02 | locus YEL061C, strain CIN8 (second series), stronger effect = lower value 1.02 | locus YEL061C, strain CIN8, stronger effect = lower value 1.02 | locus YER015W, strain faa2, stronger effect = lower value 1.02 | locus YER016W, strain bim1, stronger effect = lower value 1.02 | locus YER110C, stronger effect = lower value 0.988 | locus YER111C, strain swi4, stronger effect = lower value 1.02 | locus YER155C, strain BEM2 (second series), stronger effect = lower value 1.01 | locus YER155C, strain BEM2, stronger effect = lower value 1.01 | locus YER167W, strain BCK2, stronger effect = lower value 1.01 | locus YFR010W, strain ubp6, stronger effect = lower value 1.01 | locus YGL078C, strain dbp3, stronger effect = lower value 0.991 | locus YGL086W, strain mad1, stronger effect = lower value 0.991 | locus YGL167C, strain pmr1, stronger effect = lower value 1.02 | locus YGL173C, strain kem1, stronger effect = lower value 1.01 | locus YGL227W, strain vid30, stronger effect = lower value 1.02 | locus YGL240W, strain doc1, stronger effect = lower value 1.01 | locus YGL248W, strain PDE1, stronger effect = lower value 1.02 | locus YGL253W, strain hxk2, stronger effect = lower value 1.02 | locus YGR078C, strain PAC10, stronger effect = lower value 1.02 | locus YGR135W, strain pre9, stronger effect = lower value 1 | locus YGR229C, strain SMI1, stronger effect = lower value 1.03 | locus YGR252W, strain gcn5, stronger effect = lower value 0.915 | locus YHR013C, strain ard1, stronger effect = lower value 1.02 | locus YHR027C, strain rpn1, stronger effect = lower value 1.01 | locus YHR030C, strain SLT2, stronger effect = lower value 1.01 and 0.991 | locus YHR079C, strain IRE1 (second series), stronger effect = lower value 0.994 | locus YHR079C, strain IRE1, stronger effect = lower value 1 | locus YHR094C, strain hxt1, stronger effect = lower value 0.991 | locus YHR129C, strain ARP1, stronger effect = lower value 0.974 | locus YHR142W, strain chs7, stronger effect = lower value 1.02 | locus YHR200W, strain rpn10, stronger effect = lower value 0.982 | locus YIL066C, strain RNR3, stronger effect = lower value 1.02 | locus YIL073C, strain SPO22, stronger effect = lower value 1.01 | locus YIL125W, strain kgd1, stronger effect = lower value 0.99 | locus YIR030C, strain dcg1, stronger effect = lower value 0.993 | locus YJL092W, strain hpr5, stronger effect = lower value 1.01 | locus YJL095W, strain BCK1 (second series), stronger effect = lower value 1.02 | locus YJL095W, strain BCK1, stronger effect = lower value 1.01 and 0.998 | locus YJL115W, strain asf1, stronger effect = lower value 1.02 | locus YJL129C, strain trk1, stronger effect = lower value 1.04 | locus YJL134W, strain LCB3, stronger effect = lower value 1.01 | locus YJL154C, strain vps35, stronger effect = lower value 1.02 | locus YJL164C, strain tpk1, stronger effect = lower value 1.03 | locus YJL166W, strain qcr8, stronger effect = lower value 1.03 | locus YJL168C, strain set2, stronger effect = lower value 0.991 | locus YJL187C, strain SWE1 (second series), stronger effect = lower value 1.02 | locus YJL187C, strain SWE1, stronger effect = lower value 1.01 | locus YJR043C, strain POL32, stronger effect = lower value 0.992 | locus YJR066W, strain TOR1, stronger effect = lower value 0.975
